Of roughly 7,900 targets only a part is listed; those with a hit were picked by preference. About 0.6% of all pairs of compound and target were hits. Values without a mark were called inactive.
Experiments:
Assay in all cases: log2 fold change, soluble protein after heating vs DMSO (PISA); higher = thermal stabilisation; K562 cells, 10 uM, 30 min; active = over 0.2 and 3.5 SD of the protein, either way, in both replicates (recomputed)
erlotinib = compound: C#Cc1cccc(Nc2ncnc3cc(OCCOC)c(OCCOC)cc23)c1 [erlotinib]
Method in brief: (§1)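 Soluble protein was quantified by TMTpro 16plex LC-MS/MS after channel sums were equalised. It was obtained as the supernatant after 21,000xg for 90 min from pooled aliquots of K562 cells (2×10^6 cells/mL, 10 μM compound, 30 min) heated for 3 min across 48°C-58°C and extracted in PBS with 0.5% NP-40 at 4°C. Thermal stability values are relative to control samples and come from duplicates. They are given as log2 fold changes.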

[1] = compound: C/C(=N\NC(=O)C1=CC(=CC=C1)S(=O)(=O)N2CCOCC2)/C3=C(C=CC(=C3)Cl)O
Method in brief: as §1

[2] = compound: C1=CC(=C(C=C1Cl)C2=NC3=NC=CN=C3C(=N2)NC4=CC=NC=C4)F
Method in brief: as §1

[3] = compound: C1=CC(=CC=C1C2=NC3=C(N2)C=C(C=C3)C(=O)N)OC4=CC=C(C=C4)Cl
Method in brief: as §1

[4] = compound: C1=CC2=C(C=CC(=C2)/C=C\3/C(=O)NC(=NCC4=CC=CS4)S3)N=C1
Method in brief: as §1

[5] = compound: C1=CC2=NC=CN=C2C=C1/C=C/3\C(=O)NC(=O)S3
Method in brief: as §1

[6] = compound: C1=CC=C(C=C1)C2=NC(=C(N2)C3=CC=NC=C3)C4=CC(=C(C=C4)Cl)O
Method in brief: as §1

[7] = compound: C1=CC=C2C(=C1)C3=NNC4=CC=CC(=C43)C2=O
Method in brief: as §1

[8] = compound: C1CCN(C1)C(=O)NC2=CC=CC(=C2)NC3=NC=C(C(=N3)NCCC4=CN=CN4)Br
Method in brief: as §1

[9] = compound: C1CN(CCC1(CC2=CC=C(C=C2)Cl)N)C3=NC=NC4=C3C=CN4
Method in brief: as §1

UniProt Q6ZVM7, sequence (Q6ZVM7 whole entry, looked up): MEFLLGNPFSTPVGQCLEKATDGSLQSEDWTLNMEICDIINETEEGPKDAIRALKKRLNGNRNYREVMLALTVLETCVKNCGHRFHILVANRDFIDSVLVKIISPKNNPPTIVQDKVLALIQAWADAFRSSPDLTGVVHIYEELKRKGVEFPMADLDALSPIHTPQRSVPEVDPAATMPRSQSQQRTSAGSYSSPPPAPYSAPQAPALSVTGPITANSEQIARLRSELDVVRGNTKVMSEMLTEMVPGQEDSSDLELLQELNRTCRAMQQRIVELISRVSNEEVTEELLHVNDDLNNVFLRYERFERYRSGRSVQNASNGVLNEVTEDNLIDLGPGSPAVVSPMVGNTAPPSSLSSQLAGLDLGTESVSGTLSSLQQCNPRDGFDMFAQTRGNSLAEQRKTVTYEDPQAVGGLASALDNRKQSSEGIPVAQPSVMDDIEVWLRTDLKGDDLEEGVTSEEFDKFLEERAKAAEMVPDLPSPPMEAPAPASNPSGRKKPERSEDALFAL
UniProt Q86TN4, sequence (Q86TN4 whole entry, looked up): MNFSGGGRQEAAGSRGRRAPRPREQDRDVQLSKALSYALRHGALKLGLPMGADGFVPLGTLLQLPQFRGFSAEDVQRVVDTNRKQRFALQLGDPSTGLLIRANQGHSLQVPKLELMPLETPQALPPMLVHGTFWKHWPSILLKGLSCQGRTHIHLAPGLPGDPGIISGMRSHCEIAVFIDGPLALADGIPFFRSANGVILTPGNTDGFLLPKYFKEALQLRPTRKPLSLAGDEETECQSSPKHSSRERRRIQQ
UniProt Q9BZM6, sequence (Q9BZM6 whole entry, looked up): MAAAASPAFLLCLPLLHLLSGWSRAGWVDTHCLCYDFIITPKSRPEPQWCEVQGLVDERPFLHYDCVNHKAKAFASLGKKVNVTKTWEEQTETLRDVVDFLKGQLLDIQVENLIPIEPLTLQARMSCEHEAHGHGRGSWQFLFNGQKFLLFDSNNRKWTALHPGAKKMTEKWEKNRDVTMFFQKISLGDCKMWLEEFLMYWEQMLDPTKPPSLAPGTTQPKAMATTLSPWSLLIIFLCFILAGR
UniProt Q96LJ8, sequence (Q96LJ8 whole entry, looked up): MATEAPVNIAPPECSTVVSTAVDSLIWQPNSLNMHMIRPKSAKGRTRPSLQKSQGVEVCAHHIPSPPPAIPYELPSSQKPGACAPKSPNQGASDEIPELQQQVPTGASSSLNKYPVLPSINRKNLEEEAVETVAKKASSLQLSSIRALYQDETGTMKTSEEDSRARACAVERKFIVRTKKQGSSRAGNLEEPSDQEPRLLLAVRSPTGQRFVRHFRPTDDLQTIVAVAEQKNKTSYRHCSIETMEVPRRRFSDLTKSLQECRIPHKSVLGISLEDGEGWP
UniProt Q96ET8, sequence (Q96ET8 whole entry, looked up): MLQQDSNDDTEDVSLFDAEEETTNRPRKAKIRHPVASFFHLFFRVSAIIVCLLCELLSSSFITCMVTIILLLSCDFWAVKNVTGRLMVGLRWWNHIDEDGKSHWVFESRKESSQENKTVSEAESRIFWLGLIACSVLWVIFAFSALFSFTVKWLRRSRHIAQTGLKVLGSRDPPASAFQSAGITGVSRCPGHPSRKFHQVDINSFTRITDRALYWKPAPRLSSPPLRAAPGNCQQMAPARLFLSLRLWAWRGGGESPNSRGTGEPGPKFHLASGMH
UniProt Q9NVA4, sequence (Q9NVA4 whole entry, looked up): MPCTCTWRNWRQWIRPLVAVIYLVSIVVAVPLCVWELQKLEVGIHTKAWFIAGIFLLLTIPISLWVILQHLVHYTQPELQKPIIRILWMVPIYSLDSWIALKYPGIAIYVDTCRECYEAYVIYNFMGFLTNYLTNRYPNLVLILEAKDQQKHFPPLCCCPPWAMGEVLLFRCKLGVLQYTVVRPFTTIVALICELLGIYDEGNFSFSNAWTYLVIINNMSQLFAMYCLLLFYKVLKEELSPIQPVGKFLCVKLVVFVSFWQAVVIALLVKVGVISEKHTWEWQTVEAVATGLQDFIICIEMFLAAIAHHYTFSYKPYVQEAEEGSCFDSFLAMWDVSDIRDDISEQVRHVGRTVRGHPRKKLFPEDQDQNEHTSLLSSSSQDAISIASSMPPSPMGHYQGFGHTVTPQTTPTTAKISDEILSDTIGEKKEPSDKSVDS
UniProt Q16881, sequence (Q16881 whole entry, looked up): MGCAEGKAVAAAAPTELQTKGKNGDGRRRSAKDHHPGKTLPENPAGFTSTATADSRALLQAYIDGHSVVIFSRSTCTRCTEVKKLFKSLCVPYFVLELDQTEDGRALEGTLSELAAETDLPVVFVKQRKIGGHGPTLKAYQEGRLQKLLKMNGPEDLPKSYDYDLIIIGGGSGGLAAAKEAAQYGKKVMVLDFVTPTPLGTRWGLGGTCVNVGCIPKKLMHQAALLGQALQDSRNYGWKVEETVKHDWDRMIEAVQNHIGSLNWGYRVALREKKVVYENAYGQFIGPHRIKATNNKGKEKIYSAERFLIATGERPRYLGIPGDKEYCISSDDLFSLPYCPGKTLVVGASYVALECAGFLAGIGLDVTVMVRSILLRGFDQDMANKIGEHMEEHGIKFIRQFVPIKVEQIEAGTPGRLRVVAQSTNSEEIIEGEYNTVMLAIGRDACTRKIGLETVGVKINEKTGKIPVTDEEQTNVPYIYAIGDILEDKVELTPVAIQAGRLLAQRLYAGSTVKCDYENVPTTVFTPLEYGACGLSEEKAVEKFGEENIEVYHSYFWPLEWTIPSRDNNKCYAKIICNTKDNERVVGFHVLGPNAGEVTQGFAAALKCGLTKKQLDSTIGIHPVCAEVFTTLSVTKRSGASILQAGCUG
UniProt Q7Z3V4, sequence (Q7Z3V4 whole entry, looked up): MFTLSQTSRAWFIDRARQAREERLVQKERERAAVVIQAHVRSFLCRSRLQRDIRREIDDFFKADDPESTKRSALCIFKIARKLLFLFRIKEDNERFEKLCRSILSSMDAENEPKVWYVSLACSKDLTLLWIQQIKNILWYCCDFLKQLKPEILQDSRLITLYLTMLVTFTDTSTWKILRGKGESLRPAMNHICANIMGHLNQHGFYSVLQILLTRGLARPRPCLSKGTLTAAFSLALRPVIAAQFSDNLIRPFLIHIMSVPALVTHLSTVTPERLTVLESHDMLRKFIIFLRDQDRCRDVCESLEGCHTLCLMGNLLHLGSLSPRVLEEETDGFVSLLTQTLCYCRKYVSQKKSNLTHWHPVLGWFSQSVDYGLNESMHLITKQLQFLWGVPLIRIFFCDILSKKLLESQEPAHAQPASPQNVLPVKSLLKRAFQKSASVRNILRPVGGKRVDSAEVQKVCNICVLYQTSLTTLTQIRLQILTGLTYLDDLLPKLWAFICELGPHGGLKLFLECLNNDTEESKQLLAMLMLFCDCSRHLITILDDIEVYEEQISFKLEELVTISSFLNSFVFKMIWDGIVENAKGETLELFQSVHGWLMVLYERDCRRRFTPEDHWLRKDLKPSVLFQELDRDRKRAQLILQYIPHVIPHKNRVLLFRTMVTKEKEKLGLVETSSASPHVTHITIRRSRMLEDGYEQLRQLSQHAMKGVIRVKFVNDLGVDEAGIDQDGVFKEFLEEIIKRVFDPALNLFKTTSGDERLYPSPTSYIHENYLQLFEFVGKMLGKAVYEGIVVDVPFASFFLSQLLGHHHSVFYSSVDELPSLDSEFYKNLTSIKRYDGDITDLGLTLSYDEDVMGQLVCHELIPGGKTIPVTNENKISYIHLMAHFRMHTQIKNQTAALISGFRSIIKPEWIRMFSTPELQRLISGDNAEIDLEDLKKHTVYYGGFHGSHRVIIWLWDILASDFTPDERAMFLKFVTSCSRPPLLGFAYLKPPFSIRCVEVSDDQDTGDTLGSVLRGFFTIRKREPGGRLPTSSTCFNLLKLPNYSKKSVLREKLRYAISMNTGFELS
UniProt P51668, sequence (P51668 whole entry, looked up): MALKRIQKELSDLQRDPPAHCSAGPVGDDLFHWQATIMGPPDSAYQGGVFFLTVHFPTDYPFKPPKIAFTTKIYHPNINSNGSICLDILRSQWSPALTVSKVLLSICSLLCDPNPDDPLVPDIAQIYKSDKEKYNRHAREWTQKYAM
UniProt P36406, sequence (P36406 whole entry, looked up): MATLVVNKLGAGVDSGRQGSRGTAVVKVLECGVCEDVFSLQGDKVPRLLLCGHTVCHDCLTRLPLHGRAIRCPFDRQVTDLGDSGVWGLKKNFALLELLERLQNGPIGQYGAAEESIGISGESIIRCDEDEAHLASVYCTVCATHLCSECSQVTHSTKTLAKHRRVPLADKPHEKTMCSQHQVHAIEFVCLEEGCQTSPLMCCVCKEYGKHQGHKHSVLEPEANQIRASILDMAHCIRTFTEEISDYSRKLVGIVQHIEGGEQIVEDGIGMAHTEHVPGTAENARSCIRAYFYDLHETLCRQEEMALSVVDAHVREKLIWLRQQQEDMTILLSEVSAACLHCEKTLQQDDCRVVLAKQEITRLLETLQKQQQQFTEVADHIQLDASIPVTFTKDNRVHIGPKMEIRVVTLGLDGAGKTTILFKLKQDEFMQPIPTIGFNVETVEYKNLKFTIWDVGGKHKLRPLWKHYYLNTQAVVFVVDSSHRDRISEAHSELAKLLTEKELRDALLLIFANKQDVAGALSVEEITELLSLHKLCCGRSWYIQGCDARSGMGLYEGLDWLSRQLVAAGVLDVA
UniProt O95857, sequence (O95857 whole entry, looked up): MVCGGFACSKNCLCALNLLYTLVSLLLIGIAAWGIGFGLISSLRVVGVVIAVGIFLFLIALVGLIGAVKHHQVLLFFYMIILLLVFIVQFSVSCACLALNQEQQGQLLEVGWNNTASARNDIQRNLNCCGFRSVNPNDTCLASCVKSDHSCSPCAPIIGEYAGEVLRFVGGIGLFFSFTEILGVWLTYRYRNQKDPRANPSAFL
UniProt Q629K1, sequence (Q629K1 whole entry, looked up): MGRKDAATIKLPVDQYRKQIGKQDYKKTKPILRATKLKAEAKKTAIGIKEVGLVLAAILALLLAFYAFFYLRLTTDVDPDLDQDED
UniProt Q9BQB6, sequence (Q9BQB6 whole entry, looked up): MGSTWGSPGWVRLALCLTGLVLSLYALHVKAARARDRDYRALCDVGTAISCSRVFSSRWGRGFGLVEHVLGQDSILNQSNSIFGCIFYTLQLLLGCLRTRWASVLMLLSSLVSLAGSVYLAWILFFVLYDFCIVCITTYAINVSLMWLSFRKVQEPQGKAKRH

Target	log2 fold change (erlotinib)	log2 fold change [1]	log2 fold change [2]	log2 fold change [3]	log2 fold change [4]	log2 fold change [5]	log2 fold change [6]	log2 fold change [7]	log2 fold change [8]	log2 fold change [9]
UBE2E3 (UniProt Q969T4)	0.063	0.112	0.152	-0.034	0.083	0.009	0.014	0.045	-0.028	-0.019
UBXN8 (UniProt O00124)		0.056	0.147		0.141	-0.41	-0.149	-0.036	0.167	-0.019
TUT4 (UniProt Q5TAX3)	0.077		-0.231	0.005		-0.011	0.08		-0.015	-0.129
WARS1 (UniProt G3V3P2)						0.155				
WDR46, A0A0G2JJL1	-0.273		-0.741	-0.011		0.027			0.279	0.114
TTC26						0.001	-0.005		0.09	-0.062
XAB2 (UniProt Q9HCS7)			-0.223				0.075			
TRIQK (UniProt Q629K1)			-0.023			0.046	-0.077		-0.003	0.097
TVP23C (UniProt Q96ET8)	-0.025	0.053		-0.021	0.062			-0.098	0.066	-0.031
TMEM8A (UniProt Q9HCN3)	0.046			-0.001		0.02	0.124		-0.014	0.011
UBE2D1 (UniProt P51668)	0.098	0.071		0.068	0.057	0.023	0.01	-0.096	0.022	-0.162
TRIM5 (UniProt Q9C035)	-0.061	0.075	0.111	0.162	0.012		-0.182	0.019	-0.077	-0.01
TOM1L2 (UniProt Q6ZVM7)	-0.048	0.06	0.043	0.013	0.025			-0.026		
TOM1 (UniProt O60784)	0.082		0.193	-0.037		0.186			0.022	-0.097
WDR4 isoform 3 (UniProt P57081)			-0.144			0.045				
WARS1 (UniProt G3V339)			-0.023							
WARS1 (UniProt G3V5U1)			-0.233			0.187				
ULBP1 (UniProt Q9BZM6)	-0.017	0.011	0.231	0.044	0.021		-0.083	0.037	-0.073	0.078
UNC119B (UniProt A6NIH7)	0	0.124		0.316	0.031	0.001	0.472 (active)	0.005	-0.012	0.454 (active)

Target	log2 fold change (erlotinib)	log2 fold change [1]	log2 fold change [2]	log2 fold change [3]	log2 fold change [4]	log2 fold change [5]	log2 fold change [6]	log2 fold change [7]	log2 fold change [8]	log2 fold change [9]
VKORC1 (UniProt Q9BQB6)	0.048	-0.048		-0.019	0.175	0.113	0.044	0.151	-0.049	0.005
TXNRD1 isoform 7 (UniProt Q16881)	0.107		0.1	-0.193		0.199				
TUBA4A (UniProt C9JJQ8)						0.004			0.142	-0.036
TRIM23 (UniProt P36406)	0.006			0.075		-0.096	0.061		-0.202	0.161
UTP20 (UniProt O75691)	-0.082		0.053	-0.321					0.061	0.04
TXNL4B (UniProt Q9NX01)	0.018	0.007		-0.001	0.088	0.221	0.008	0.041	-0.005	-0.016
U2AF1L5 (UniProt P0DN76)	1.29 (active)	0.031		0.022	-0.159	0.096		-0.005	0.153	-0.207
UBIAD1 (UniProt Q9Y5Z9)	0.101	-0.052		0.04	0.194	-0.036	0.259	0.297 (active)	0	0.094
WARS1 (UniProt G3V227)		-0.08	0.018		-0.159	0.093		-0.178	0.098	-0.089
TMEM184C (UniProt Q9NVA4)		0.04	-0.055		-0.05	-0.027	-0.047	-0.009	-0.092	-0.059
UBE3B (UniProt Q7Z3V4)		0.018	0.08		0.121	0.135	0.064	-0.043	0.395	0.16
TRIM44 (UniProt Q96DX7)	0.022	0.1		0.025	0.028	0.087	-0.061	-0.037	-0.023	-0.014
UBAP2L (UniProt F8W726)	0.019			0.004		-0.019			0	0.124
TRPT1 isoform 4 (UniProt Q86TN4)	0.021	0.065		-0.08	0.021		0.043	-0.062		
WDR75 (UniProt Q8IWA0)		-0.256	-0.592		0.306	0.091	-0.063	0.042	-0.193	0.021
UBXN10 (UniProt Q96LJ8)	-0.036		0.004	0.048		-0.068	-0.077		-0.101	0.128
USP48 (UniProt Q86UV5)	0.228			-0.112		0.007				
TSPAN13 (UniProt O95857)	0.017		-0.058	0.061		0.075	-0.02		0.065	0.143
WARS1 (UniProt G3V277)	0.183	-0.032		-0.076	0.25	0.036		-0.014	0.141	-0.008

Source: the supplement of paper PMC10849652
